From PubChem BioAssay (Tox21)
Records with an inconclusive call do not appear. The source made the active and inactive calls. Unless noted, calls come from the whole dose curve; as a rule, active = well fitted curve in the direction sought with a large enough effect in the repeat runs; inconclusive = weak or mixed curves; inactive = flat fitted curve, though single readings scatter.

Experiments:
[1] = qHTS assay to test for compound auto fluorescence at 535 nm (green) in HEK293 cells (AID 720680)
[2] = qHTS assay to test for compound auto fluorescence at 460 nm (blue) in HEK293 cell free culture (AID 720681)
Summary of the method: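 Blue fluorescence (Ex 405/Em 460 nm, triamterene-equivalent) was read immediately after pin transfer of compound or DMSO into medium (DMEM, 10% FBS) without cells.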

[3] = qHTS assay to test for compound auto fluorescence at 535 nm (green) in HEK293 cell free culture (AID 720682)
Summary of the method: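 Using fluorescein as calibrant, autofluorescence was quantified at 485/535 nm in cell-free DMEM containing 10% FBS after pintool addition of compound or vehicle.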

[4] = qHTS assay to test for compound auto fluorescence at 590 nm (red) in HEK293 cell free culture (AID 720683)
Summary of the method: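 Red-channel autofluorescence of compounds in culture medium (DMEM, 10% FBS), no cells, measured at 540/590 nm. Rose Bengal sodium is the reference fluorophore for equivalence.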

[5] = qHTS assay to test for compound auto fluorescence at 460 nm (blue) in HepG2 cell free culture (AID 720685)
Summary of the method: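 Cell-free plates of MEM plus 10% FBS received 23 nL compound or DMSO vehicle; blue-channel (405/460 nm) intensity scored against triamterene as reference fluorophore.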

[6] = qHTS assay to test for compound auto fluorescence at 535 nm (green) in HepG2 cell free culture (AID 720686)
[7] = qHTS assay to test for compound auto fluorescence at 460 nm (blue) in HepG2 cells (AID 720687)
Summary of the method: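 Blue-channel autofluorescence (Ex/Em 405/460 nm, triamterene-equivalent) was measured after 1 hr compound exposure at 37 C, 5% CO2. Cells were HepG2, plated overnight at 37 C in MEM plus 10% FBS.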

[8] = biological target: Glucocorticoid receptor (Homo sapiens) (UniProt P04150); assay: qHTS assay to identify small molecule agonists of the glucocorticoid receptor (GR) signaling pathway (AID 720691; active = well fitted activation curve with a large enough effect in the signal ratio in the repeat runs, not every such curve was filed as active; the % refers to the signal ratio)
Glucocorticoid receptor (Homo sapiens), sequence (P04150 whole entry, looked up): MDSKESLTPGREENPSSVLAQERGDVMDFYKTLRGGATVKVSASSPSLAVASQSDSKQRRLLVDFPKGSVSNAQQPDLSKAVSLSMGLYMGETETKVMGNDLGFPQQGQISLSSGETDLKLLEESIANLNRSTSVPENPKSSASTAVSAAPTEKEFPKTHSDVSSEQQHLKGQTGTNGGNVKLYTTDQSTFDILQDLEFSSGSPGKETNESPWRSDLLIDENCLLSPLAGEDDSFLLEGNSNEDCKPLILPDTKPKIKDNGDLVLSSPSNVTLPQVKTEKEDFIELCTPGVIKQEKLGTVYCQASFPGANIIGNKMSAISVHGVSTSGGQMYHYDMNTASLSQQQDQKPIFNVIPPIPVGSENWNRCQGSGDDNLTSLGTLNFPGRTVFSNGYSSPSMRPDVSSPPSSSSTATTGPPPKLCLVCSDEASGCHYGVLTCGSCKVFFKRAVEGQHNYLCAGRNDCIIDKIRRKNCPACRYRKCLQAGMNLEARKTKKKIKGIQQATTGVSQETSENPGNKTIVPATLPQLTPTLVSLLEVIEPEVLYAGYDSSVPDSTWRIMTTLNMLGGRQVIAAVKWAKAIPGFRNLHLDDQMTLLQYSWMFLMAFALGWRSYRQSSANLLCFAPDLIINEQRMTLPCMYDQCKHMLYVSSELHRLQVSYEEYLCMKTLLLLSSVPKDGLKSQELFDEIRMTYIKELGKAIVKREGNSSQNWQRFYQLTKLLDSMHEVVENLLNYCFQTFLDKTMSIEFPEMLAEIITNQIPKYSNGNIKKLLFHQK
Summary of the method: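 Measures GR pathway activation through a GRE-beta-lactamase reporter stably integrated in HeLa cells, with 18 h compound treatment at 37 C and fluorescence detection using a FRET substrate.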

[9] = biological target: Glucocorticoid receptor (Homo sapiens) (UniProt P04150); assay: qHTS assay to identify small molecule antagonists of the glucocorticoid receptor (GR) signaling pathway (AID 720692; active = well fitted inhibition curve with a large enough effect in the signal ratio in the repeat runs, not every such curve was filed as active; the % refers to the signal ratio; note: potency is the fitted concentration of half-maximal effect)
Summary of the method: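 Tox21 10K library screened in concentration-response for blockade of dexamethasone (5 nM final)-induced GRE-bla reporter activity in HeLa cells; 18 h treatment, fluorescence read.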

[10] = qHTS assay to test for compound auto fluorescence at 590 nm (red) in HepG2 cell free culture (AID 720684)
Summary of the method: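 No cells present: MEM + 10% FBS only. Compound pinned in, red label read (540/590 nm). Activity = fluorescence equivalent to Rose Bengal sodium.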
% is set by controls: 0 for no effect and ±100 for the full control effect.

CCn1cc(C(=O)O)c(=O)c2cc(F)c(N3CCNCC3)cc21
inactive: outcome [1] | Potency [2] | outcome [3] | outcome [4] | Potency [5] | outcome [6] | Potency [7] | Potency [8] | Potency [9]

CC1(C)[C@H](C(=O)O)N2C(=O)C[C@H]2S1(=O)=O
inactive: outcome [1] | Potency [2] | outcome [3] | outcome [4] | Potency [5] | outcome [6] | Potency [7]

O=C(Nc1cccc2c(=O)cc(-c3nn[nH]n3)oc12)c1ccc(OCCCCc2ccccc2)cc1
inactive: outcome [1] | Potency [2] | outcome [3] | outcome [4] | Potency [5] | outcome [6] | Potency [7]

Brc1cc(Br)c(Oc2cc(Br)c(Br)cc2Br)cc1Br
inactive: outcome [1] | Potency [2] | outcome [3] | outcome [4] | Potency [5] | outcome [6] | Potency [7]

O=C(/C=C/c1ccccc1)OCCc1ccccc1
inactive: outcome [1] | Potency [2] | outcome [3] | outcome [4] | Potency [5] | outcome [6] | Potency [7] | Potency [8]

O=C(Cn1ccnc1[N+](=O)[O-])NCCO
inactive: outcome [1] | Potency [2] | outcome [3] | outcome [4] | Potency [5] | outcome [6]

CCOC(=O)OC(C)OC(=O)[C@@H]1N2C(=O)[C@@H](NC(=O)[C@H](N)c3ccccc3)[C@H]2SC1(C)C (stereo not given in full)
inactive: fluorescence, % of fluorescein [1] 0.0714% [at 18.6 µM] | fluorescence, % of fluorescent control [2] 0.602% [at 18.6 µM] | activity change [3] -0.0186% [at 18.6 µM] | fluorescence, % of fluorescent control [4] -0.265% [at 18.6 µM] | fluorescence, % of fluorescent control [5] 0.443% [at 18.6 µM] | fluorescence, % of fluorescein control [6] 0.112% [at 18.6 µM] | fluorescence, % of fluorescent control [7] 0.278% [at 18.6 µM]

Oc1ccc(Cl)c2cccnc12
inactive: outcome [1] | Potency [2] | outcome [3] | outcome [4] | Potency [5] | outcome [6] | Potency [7] | Potency [8] | Potency [9]

C[C@@H]1CN(CCCn2c3ccccc3c3ccccc32)C[C@H](C)N1
inactive: outcome [1] | Potency [2] | outcome [3] | outcome [4] | Potency [5] | outcome [6] | Potency [7]

O=C1NC(=O)c2cc([N+](=O)[O-])ccc21
inactive: outcome [1] | Potency [2] | outcome [3] | outcome [4] | Potency [5] | outcome [6] | Potency [7]

CN1CCCN=C1COC(=O)C(O)(c1ccccc1)C1CCCCC1 (stereo not given)
inactive: outcome [1] | Potency [2] | outcome [3] | outcome [4] | Potency [5] | outcome [6] | Potency [7] | Potency [8]

CCCCCCCCC(CCCCCC)C(=O)O (stereo not given)
active: Potency [9] 38.9 µM
inactive: outcome [1] | Potency [2] | outcome [3] | outcome [4] | Potency [5] | outcome [6] | Potency [7]

N#CCCN(CCO)CCO
inactive: outcome [1] | Potency [2] | outcome [3] | outcome [4] | Potency [5] | outcome [6] | Potency [7] | Potency [8]

CCOC(=O)c1ccccc1C(=C1C=C(Br)C(=O)C(Br)=C1)c1cc(Br)c(O)c(Br)c1
inactive: outcome [1] | Potency [2] | outcome [3] | outcome [4] | Potency [5] | outcome [6] | Potency [7]

Cc1ccc(CO)cc1
inactive: outcome [1] | Potency [2] | outcome [3] | outcome [4] | Potency [5] | outcome [6] | Potency [7] | Potency [8] | Potency [9]

Cc1ccc(Cl)c(Nc2ccccc2C(=O)O)c1Cl
inactive: outcome [1] | Potency [2] | outcome [3] | outcome [4] | Potency [5] | outcome [6] | Potency [7]

CCCCCCCCCCC(=O)O
inactive: outcome [1] | Potency [2] | outcome [3] | outcome [4] | Potency [5] | outcome [6] | Potency [7] | Potency [8]

CO/N=C(/C(=O)N[C@@H]1C(=O)N2C(C(=O)O)=C(COC(N)=O)CS[C@H]12)c1ccco1
inactive: outcome [1] | Potency [2] | outcome [3] | outcome [4] | Potency [5] | outcome [6] | Potency [7] | Potency [8] | Potency [9]

C=C/C(C)=C/C/C=C(\C)CCC=C(C)C
inactive: outcome [1] | Potency [2] | outcome [3] | outcome [4] | Potency [5] | outcome [6] | Potency [7] | Potency [8]

CC1(C)S[C@@H]2[C@H](NC(=O)C(c3ccccc3)S(=O)(=O)O)C(=O)N2[C@H]1C(=O)O (stereo not given in full)
inactive: Potency [2] | outcome [3] | outcome [4] | outcome [10] | Potency [5] | outcome [6] | Potency [7] | Potency [8] | Potency [9]

CN1CC(=O)N2[C@H](c3ccc4c(c3)OCO4)c3[nH]c4ccccc4c3C[C@@H]2C1=O
inactive: Potency [2] | outcome [3] | outcome [4] | outcome [10] | Potency [5] | outcome [6] | Potency [7] | Potency [8]

O=C1c2ccccc2C(=O)N1CCc1noc(-c2ccc(CN3CCCCCC3)s2)n1
inactive: Potency [2] | outcome [3] | outcome [4] | outcome [10] | Potency [5] | outcome [6] | Potency [7]

CCC1CO1 (stereo not given)
inactive: Potency [2] | outcome [3] | outcome [4] | outcome [10] | Potency [5] | outcome [6] | Potency [7] | Potency [8] | Potency [9]

CCCCCCCCCCCCCCN(CCO)CCO
inactive: Potency [2] | outcome [3] | outcome [4] | Potency [5] | outcome [6] | Potency [7]
